Each structure is given as a SMILES string. Records with an inconclusive call do not appear. Calls of active or inactive are those of the source. Calls come from the whole dose curve; as a rule, active = well fitted cell-killing curve with a large enough effect in the repeat runs; inconclusive = weak or mixed curves; inactive = flat fitted curve, though single readings scatter.
% is set by controls: 0 for no effect and ±100 for the full control effect.

This assay is described as follows: qHTS assay to identify small molecule antagonists of the TGF-beta/Smad signaling pathway - cell viability counter screen (AID 1346824). Note: nearly all actives have a fitted effect of over 50% in size. The following applies: SBE-bla HEK293T viability, CellTiter-Glo luminescence; series mostly up to 76.8 µM; viability change, negative = cytotoxic: at the top concentration. An excerpt: U.S. Tox21 Program National Center for Advancing Translational Sciences [NCATS] NIH Chemical Genomics Center [NCGC] U.S. Environmental Protection Agency [EPA] National Institutes of Environmental Health Sciences [NIEHS] National Toxicology Program [NTP] U.S. Food and Drug Administration [FDA] Tox21 Assay Overview: Transforming growth factor beta (TGF-beta) superfamily consists of a large number of structurally related dimeric proteins that act as hormones or local mediators in regulating a wide range of biological functions. This superfamily includes TGF-betas themselves, the bone morphogenetic proteins (BMPs) and the activins. These ligands induce oligomerization of serine/threonine receptor kinases and phosphorylate the cytoplasmic signaling molecules of Smad protein family. CellSensor SBE-bla HEK 293T cell line (Life Technologies, Carlsbad, CA), responsive to TGF-beta was used to screen Tox21 10K compound library for identification of agonists/antagonists of the Smad signaling pathway. This cell line contains a beta-lactamase reporter gene under control of the Smad binding element (SBE) stably integrated into HEK 293T cells. Also cytotoxicity of the compounds was tested in parallel by measuring the cell viability using CellTiter-Glo assay system in the same wells.
Tox21 Assay Protocol Summary: SBE-bla HEK 293T cells were dispensed at 4,000/well in 5 uL of assay medium into black wall/clear-bottom 1536-well plates using a Multidrop Combi (ThermoFisher Scientific, Waltham, MA) dispenser. After the assay plates were incubated at 37 C and 5% CO2 for an overnight, 23 nL of compounds dissolved in DMSO, positive controls or DMSO only was transferred to the assay plate by a Pintool station (Kalypsys, San Diego, CA). Compound transfer was followed by the addition of 1 uL of 0.25 ng/mL TGF-beta1 or assay buffer using two separate tips of Flying Reagent Dispenser (FRD, Aurora Discovery, San Diego, CA). The assay plates were incubated at 37 C and 5% CO2 for 5 hr. One uL of LiveBLAzer B/G FRET substrate (Life Technologies) was added using a Flying Reagent Dispenser (FRD, Aurora Discovery, San Diego, CA) and the plates were incubated at room temperature for 2 hr. Fluorescence intensity (405 nm excitation, 460 nm and 530 nm emissions) was measured using an Envision plate reader (PerkinElmer, Shelton, CT). For cytotoxicity read, 4 uL of CellTiter-Glo reagent (Promega Corporation, Madison, WI) was added to each well of the assay plates using FRD. After 30 min incubation at room temperature, the luminescence intensity was measured using ViewLux plate reader (PerkinElmer).
Background: qHTS replaces the single test concentration by a dilution series.
Turning to `CC(=O)C(C)=O`, the “viability change, negative = cytotoxic” value is 10.3% (inactive).

As to `CC(=O)N[C@@H](Cc1ccc(O)cc1)C(=O)O`, the “viability change, negative = cytotoxic” value was 6.4% [at 35.3 µM] (inactive).

As for `CCC(Cl)CC(Cl)C(Cl)C(Cl)C(Cl)C(C)Cl` (stereo not given), the viability change, negative = cytotoxic is -12.4% [at 15.8 µM] (inactive).

In the case of `CC12CC3CC(C)(C1)CC(N)(C3)C2`, the “viability change, negative = cytotoxic” value was -6.21% [at 35.3 µM] (inactive).

In the case of `Nc1ccc(N=Nc2ccc(N)cc2)cc1`, the “viability change, negative = cytotoxic” value was -0.0935% [at 35.3 µM] (inactive).

`O=C(O)CO`: the “viability change, negative = cytotoxic” value is 24.7% (inactive).

For the compound `CC(=O)OC(C)C[N+](C)(C)C` (stereo not given), the “viability change, negative = cytotoxic” value was -11.5% [at 35.3 µM] (inactive).

For `CCCCCCC(O)CCCCCCCCCCC(=O)OC` (stereo not given), the “viability change, negative = cytotoxic” value is -1.18% (inactive).

Consider `Cc1ccc(Cl)cc1N`, for which the “viability change, negative = cytotoxic” value was -0.0093% (inactive).

Consider `CCOC(=O)C(C)O` (stereo not given), for which the “viability change, negative = cytotoxic” value was 20.9% (inactive).

As for `CCCC(=O)OC(=O)CCC`, the “viability change, negative = cytotoxic” value was -1.45% (inactive).

On to `CC1CCCC(=O)C1=O` (stereo not given), for which the “viability change, negative = cytotoxic” value was -1.39% (inactive).

For `CC(CN(CCN(CC(C)OCCO)CC(C)OCCO)CC(C)OCCO)OCCO` (stereo not given), the “viability change, negative = cytotoxic” value was -0.303% (inactive).

Regarding `Nc1nc2ccc(OC(F)(F)F)cc2s1`, the “viability change, negative = cytotoxic” value is -10.7% [at 35.3 µM] (inactive).

With `C1CCCCC1`, the “viability change, negative = cytotoxic” value is 13.2% (inactive).

As for `CCCCCCCCCCCCCOC(=O)CCSCCC(=O)OCCCCCCCCCCCCC`, the viability change, negative = cytotoxic is 16.1% [at 15.8 µM] (inactive).

As to `CC(C)COC(=O)c1ccc(O)cc1`, the “viability change, negative = cytotoxic” value was -4.15% (inactive).

`O=C(C(=O)c1ccco1)c1ccco1`: the “viability change, negative = cytotoxic” value is 3.25% (inactive).

As to `O=C(c1ccccc1)C1CCC1`, the “viability change, negative = cytotoxic” value was -1.31% (inactive).

As to `O=S(=O)(O)CO`, the “viability change, negative = cytotoxic” value is 1.05% (inactive).

With `[Cl][Nd]([Cl])[Cl]`, the “viability change, negative = cytotoxic” value was 11.8% (inactive).

For `CC(C)(O)CCc1ccccc1`, the “viability change, negative = cytotoxic” value was -1.08% (inactive).

For `Cc1cccc(C)c1NC(=O)c1cc(S(N)(=O)=O)c(Cl)cc1O`, the “viability change, negative = cytotoxic” value was 3% [at 35.3 µM] (inactive).

As for `Nc1ccc(NC(=O)c2ccc(N)cc2)cc1`, the “viability change, negative = cytotoxic” value is 8.97% (inactive).

Take `CCC(CO)(CO)CO`: the “viability change, negative = cytotoxic” value was 18.6% (inactive).

On to `c1ccc(CCCc2ccncc2)cc1`, for which the “viability change, negative = cytotoxic” value is -21.1% (inactive).

In the case of `CNS(=O)(=O)c1cc(C(=O)N2CCC(CCN3C4CCC3CC(n3c(C)nc5ccccc53)C4)(c3cccc(F)c3)CC2)c(Cl)cc1F` (stereo not given), the “viability change, negative = cytotoxic” value was -5.76% (inactive).

For `NC(=O)CCCCC(N)=O`, the “viability change, negative = cytotoxic” value is 2.71% (inactive).

Turning to `O=c1[nH]c2cc(C(F)(F)F)c(N3CCOCC3)cc2n(CP(=O)(O)O)c1=O`, the “viability change, negative = cytotoxic” value was 4.59% [at 35.3 µM] (inactive).

For `Cc1ccc2nc(N)[nH]c(=O)c2c1Sc1ccncc1`, the “viability change, negative = cytotoxic” value is 1.21% [at 35.3 µM] (inactive).

Take `Cc1ccc(Nc2c(F)cccc2Cl)c(CC(=O)O)c1`: the “viability change, negative = cytotoxic” value is 18.9% [at 35.3 µM] (inactive).

For `CC(=O)OCCC(C)CC(C)(C)C` (stereo not given), the “viability change, negative = cytotoxic” value is 9.79% (inactive).

Regarding `CC(C)N=C=NC(C)C`, the “viability change, negative = cytotoxic” value was 1.9% (inactive).

For `O=C(Nc1ccc(C(=O)O)c(O)c1)c1ccccc1`, the “viability change, negative = cytotoxic” value was -0.204% [at 35.3 µM] (inactive).

Consider `CN1CCCN(C(c2ccccc2)c2ccc(Cl)cc2)CC1` (stereo not given), for which the “viability change, negative = cytotoxic” value is -12.6% [at 35.3 µM] (inactive).

With `CC/C=C\C/C=C\C/C=C\CCCCCCCC(=O)OCC`, the “viability change, negative = cytotoxic” value is -4.57% (inactive).

Turning to `COC(OC)OC`, the “viability change, negative = cytotoxic” value is 1.99% (inactive).

In the case of `Cc1oc(=O)oc1COC(=O)[C@@H]1N2C(=O)[C@@H](NC(=O)[C@H](N)c3ccccc3)[C@H]2SC1(C)C`, the “viability change, negative = cytotoxic” value is -0.0939% [at 35.3 µM] (inactive).

Take `CCOC(=O)c1ccc(NC(=O)CN2CCCCC2)cc1`: the “viability change, negative = cytotoxic” value was 0.964% [at 35.3 µM] (inactive).

On to `Cc1cc(CCC(=O)OCCOCCOCCOC(=O)CCc2cc(C)c(O)c(C(C)(C)C)c2)cc(C(C)(C)C)c1O`, for which the “viability change, negative = cytotoxic” value is 6.4% (inactive).

For the origin of these results see PubChem BioAssay (Tox21).
